# TDP1 cell CPT: growth inhibition of DT40 Tdp1-/-;hTDP1 cells with camptothecin (screen for TDP1 inhibitors); chicken DT40 Tdp1-/-;hTDP1 cells + 20 nM CPT, ATP luminescence, 48 h; Potency, µM (titrated, usually from 46.2 µM), usual class: inhibitors; 420,000 compounds, 12% hits; AID 686979; also: nearly all actives have a fitted effect of over 55% in size
#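 Chicken DT40 Tdp1-/- cells stably complemented with human TDP1 were seeded at 400 cells/well in medium containing 20 nM camptothecin, exposed to pin-transferred compounds, and grown at 37 °C for at least 48 hr. Viability was read as ATP luminescence.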
# HT1080 IDH1KD tx: toxicity to HT-1080 IDH1 knockdown cells (counter line); HT-1080 IDH1 knockdown viability, ATP luminescence, 48 h; Potency, µM (top dose mostly 46.1 µM), hits mostly cytotoxic; 360,000 compounds, 2% hits
#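 After a 2 h attachment period, IDH1KD HT-1080 cells took pin-transferred compound for 48 h at 37 °C; ATP-based luminescence after 10 min room-temperature reagent incubation reported viability.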
# HT1080NT lethal: kills 2HG-producing HT-1080-NT fibrosarcoma cells; AID 686970; 360,000 compounds, 1.6% hits; HT-1080-NT fibrosarcoma viability, CellTiter-Glo ATP luminescence, 48 h; Potency, µM (highest dose often 46.1 µM), hits mostly cytotoxic;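 also: NT is the 2HG producing partner of a matched IDH1 knockdown line; nearly all actives have a fitted effect of over 55% in size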
#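 Viability by CellTiter-Glo luminescence after 48 h compound exposure at 37C of HT-1080-NT cells (750/well, RPMI, 5% FBS). % activity scaled between DMSO wells and medium-only wells, then curve-fitted and categorized by curve class.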
# TDP1 cell noCPT: qHTS for Inhibitors of human tyrosyl-DNA phosphodiesterase 1 (TDP1): qHTS in cells in absence of CPT. DT40 Tdp1-/- hTDP1 cells, no CPT, ATP luminescence, 48 h. Potency, µM (series often up to 46.2 µM), hits mostly inhibitors. 420,000 compounds, 15% hits. AID 686978, 2013; also: nearly all actives have a fitted effect of over 55% in size
#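 Chicken DT40 Tdp1-/- cells stably complemented with human TDP1 were seeded at 400 cells/well with DMSO in place of 20 nM camptothecin. After compound pinning, cells grew at least 48 hr at 37 °C; viability read by CellTiter-Glo luminescence.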
# IL-1B inflam inh: inhibitors of inflammasome signaling (IL-1 beta secretion) | AID 743279 | 360,000 compounds, 4.7% hits | THP-1 LPS/ATP IL-1B secretion, AlphaLISA, 16 h; hits give low values | activity change, % at 57.5 µM; in the data active = activity change below about -50%; inconclusive = mostly about -30% to -49%
#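 THP-1 cells pretreated 1 hr with compounds (up to 57.5 uM final), then stimulated with LPS (250 ng/mL final) plus ATP (1.25 mM final); secreted IL-1B measured by AlphaLISA after 16 hr, decreased signal indicating inhibition.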
# Numbers stand for hits; – = inactive; ? = inconclusive; · = no result shown. Shown are actives, neighbours in structure and some others; about 19% of the full set was active somewhere. Unless noted, calls follow the shape of the dose curve; as a rule, active = well fitted curve in the direction sought with a large enough effect; inconclusive = small, poorly fitted or top-dose-only effect, or another doubt; inactive = no such curve, though single readings can be large; an effect the other way counts as inactive or inconclusive.
SMILES,TDP1 cell CPT,HT1080 IDH1KD tx,HT1080NT lethal,TDP1 cell noCPT,IL-1B inflam inh
COc1ccccc1-c1nc2n(n1)C(c1ccccc1Cl)C(C(=O)Nc1cccnc1)=C(C)N2 (centres undefined),?,·,·,20.6µM,·
O=C(c1ccc(Br)cc1)c1sc(N2CCOCC2)nc1-c1ccccc1,?,–,–,20.6µM,–
CN(C)c1ccc(CNC(=O)C2CCN(C(=O)c3ccc(-n4ccc5ccccc54)s3)CC2)cc1,21µM,·,·,21µM,·
COc1cccc(CN2CCN(C(c3ccccc3)c3ccccc3)CC2)c1O,?,–,–,21µM,–
Cc1cccc(OCC(=O)Nc2ccc3c(c2)C(=O)NC3=O)c1,–,–,–,?,–
CCCOCn1cc(F)c(=O)[nH]c1=O,–,–,–,–,–
CC(C)C[C@@H]1CN=C(N)N1C[C@@H]1CCCN1C[C@@H](C(C)C)N1C[C@@H](Cc2ccccc2)N(CCc2ccc(Cl)c(Cl)c2)C1=N,–,–,–,–,?
O=C(/C=C/c1ccc(Cl)cc1)Nc1ccccc1N1CCOCC1,?,–,–,?,–
CN(C)c1ccc(C(=O)OCC(=O)c2ccc[nH]2)cc1,–,–,–,–,–
COc1cc(CN(C(=O)Nc2ccccc2)c2ccccn2)cc(OC)c1OC,–,·,·,?,·
CCOc1ccccc1NC(=O)Cn1c(=O)n(-c2ccc(F)cc2)c(=O)c2c3c(sc21)CN(C(C)=O)CC3,–,·,·,–,·
CCC1CCCCN1S(=O)(=O)c1ccc(NC(=O)c2ccncc2)cc1 (centres undefined),16.4µM,–,–,11.6µM,–
O=C(CSc1nc(-c2ccccc2)cs1)Nc1nccs1,?,?,?,16µM,–
Cc1ccccc1C(=O)N1CCC(C(=O)Nc2ccccn2)CC1,–,–,–,–,–
C[C@@H]1CNCCN1S(=O)(=O)c1cccc2cnccc12,?,·,·,29.9µM,·
C=CCNc1ncnc2c1ncn2C1OC(CO)C(O)C1O (centres undefined),18.4µM,18.4µM,9.2µM,20.6µM,–
Cc1nc(N2CCOCC2)nc(N2CCCCC2C)c1[N+](=O)[O-] (centres undefined),?,–,–,?,–
CCCN(CC(=O)Nc1ccccc1Br)CC(=O)Nc1ccc(F)c(F)c1F,?,–,–,?,?
O=C(Nc1nnc(-c2ccc(F)cc2)o1)c1cccc([N+](=O)[O-])c1,3.66µM,?,–,3.26µM,–
CCCn1c(O)c(N=NC(=O)c2ccco2)c2ccccc21,13µM,–,–,11.6µM,–
O=C(NC1CC(=O)N(c2cccc(F)c2)C1)c1ccc(S(=O)(=O)N2CCCCC2)cc1 (centres undefined),–,·,·,–,·
Cc1ccccc1C(=O)NCC(=O)Nc1ccc(C)c(S(=O)(=O)N2CCCCCC2)c1,?,–,–,?,–
COc1cccc(CNCCCSc2nnnn2C)c1,–,·,·,–,·
COc1ccc(/C=C(\NC(=O)c2ccccc2)C(=O)N2CCC(C)CC2)cc1,–,–,–,?,–
CCc1cccc(NC(=O)Cn2c(=O)n(CC3CCC(C(=O)NCCc4ccccc4)CC3)c(=O)c3ccccc32)c1 (centres undefined),20.6µM,·,·,13µM,·
SMILES,TDP1 cell CPT,HT1080 IDH1KD tx,HT1080NT lethal,TDP1 cell noCPT,IL-1B inflam inh
C[C@H](CO)N1C[C@H](C)[C@H](CN(C)C(=O)Nc2ccnc(N3CCOCC3)c2)OCc2cnnn2CCCC1=O,–,–,–,–,–
Cc1ccc(C)c(Cn2c3ccccc3c3cnn(CC(=O)NCCCN4CCCCC4)c(=O)c32)c1,?,?,?,16.4µM,?
Cc1cc(N/N=C/c2ccc3c(c2)OCO3)nc2ccccc12,?,–,–,25.9µM,–
Cc1cccc(CN2C(=O)N/C(=C/c3cc(C)n(-c4cc(C)ccn4)c3C)C2=O)c1,?,–,–,23µM,-58
O=C(CN1C(=O)NC2(CCCC2)C1=O)NCc1ccccc1,–,–,–,–,–
N#CCCn1cc(CNCc2cccnc2)c(-c2ccccc2)n1,?,·,·,–,·
CCN(Cc1ccccc1)C(=O)c1ccc(CNS(=O)(=O)c2ccc(C)cc2)cc1,?,–,–,?,–
CCOC(=O)C1(CC2CC2)CCN(Cc2ccc(C(=O)OC)cc2)CC1,?,–,–,23.1µM,–
COC(=O)c1cccc(NC(=O)CCN2C(=O)C3CC=CCC3C2=O)c1 (centres undefined),–,–,–,–,–
O=C1C=CC2(C=C1)O[C@H](Cc1ccccc1)[C@@H](Cc1ccccc1)O2,1.03µM,1.16µM,3.66µM,0.651µM,-99.5
Cc1cc(Cl)ccc1OCCCC(=O)N/N=C/c1cccc([N+](=O)[O-])c1,14.6µM,–,–,?,–
COc1ccc(CNC(=O)C2CCN(c3nnc(-n4c(C)ccc4C)s3)CC2)c(OC)c1,?,·,·,16µM,·
C[C@H](CO)N1C[C@H](C)[C@@H](CN(C)S(=O)(=O)c2ccccc2)Oc2c(NC(=O)Nc3ccccc3)cccc2C1=O,–,–,–,–,–
O=C(Oc1c(Cl)cc(Cl)c2cccnc12)N1CCCCC1,–,–,–,–,–
CN(C)c1ccc(-c2nn3c(-c4cc(-c5ccccc5)n[nH]4)nnc3s2)cc1,5.01µM,·,·,3.16µM,·
O=S(=O)(c1ccc2nc(-c3ccccc3)[nH]c2c1)N1CCN(c2cccc(Cl)c2)CC1,–,–,?,?,–
C[C@@H]1O[C@H](C2CCCCC2)Cc2[nH][nH]c(=O)c21,–,–,–,–,–
O=C(NC1CCCCCC1)C1CCC(CNS(=O)(=O)c2cccc3cccnc23)CC1 (centres undefined),–,·,·,–,·
CCCOc1ccc2nc(NC(=O)OC)[nH]c2c1,0.094µM,·,·,0.15µM,·
C#CCOCCOCCOCCNc1nc(N2CCN(C(=O)[C@H](CC(N)=O)n3cc([C@@H](N)C(C)C)nn3)CC2)nc(N2CCN(C(=O)[C@H](CC(N)=O)n3cc([C@@H](N)C(C)C)nn3)CC2)n1,–,–,–,–,–
COc1ccc(OC)c(CCNC(=O)c2cc3c(-c4ccccc4F)nn(C)c3s2)c1,12µM,·,·,8.2µM,·
Cc1ccccc1OCC(O)CN(Cc1ccccc1O)C1CCCCC1 (centres undefined),16µM,?,?,13µM,-66
Cc1cc([N+](=O)[O-])nn1CC(=O)N/N=C/c1ccc(O)cc1O,8.2µM,?,?,6.5µM,–
O=C1CCC(C(=O)N2CCc3c(Cl)cccc3C2)CN1CCCN1CCOCC1 (centres undefined),–,–,–,–,–
COc1cccc(-c2nnc(NC(=O)c3cccc(F)c3)o2)c1,3.26µM,–,–,3.26µM,–
Cc1noc2ncnc(N3CCN(c4ccc(F)cc4)CC3)c12,?,–,–,18µM,–
CC(C)C[C@H]1CNC(=O)C(=O)N1C[C@@H]1CCCN1C[C@H](CC(C)C)N1C[C@H](Cc2ccccc2)N(CCc2ccccc2)C(=O)C1=O,?,–,–,?,–
CC(NC(=O)C1CCN(C(=O)c2ccc(-n3ccc4ccccc43)s2)CC1)c1ccccc1 (centres undefined),?,·,·,18.4µM,·
Cn1c(=O)c([N+](=O)[O-])c(-n2ccnc2)c2ccccc21,4.61µM,25.9µM,16.4µM,4.11µM,-100.5

# Bioassay records (PubChem)
